Source: PubChem BioAssay (National Center for Advancing Translational Sciences (NCATS))
Most compounds without a hit are left out; they make up all but 0.49% or so of the library.
EPAC2 ag – EPAC2 (human) agonism | AID 720711 | hit rate 0.079% among 360,000 | Q8WZA2 | Potency, µM (top dose mostly 154 µM), actives largely listed as activators | EPAC2 activation, biochemical qHTS; response scale: 100% = 6.5 mM cAMP response; note: nearly all actives have a fitted effect of over 50% in size
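Compounds were titrated in qHTS against a Rap1B-BODIPY-GDP (250 nM) complex with EPAC2 (100 nM) and GDP (50 uM). BODIPY-GDP release tracked at 480/540 nm over 30 min at room temperature, normalized to 6.5 mM cAMP.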
EPAC1 antag – EPAC1 (human) antagonism. O95398. EPAC1 GEF assay, Rap1b-BODIPY-GDP exchange fluorescence. Potency, µM (titrated, usually from 115 µM), most hits filed as inhibitors. hit rate 0.14% among 360,000; note: nearly all actives have a fitted effect of over 50% in size
EPAC2 antag – antagonists of human EPAC2. hit rate 0.18% among 360,000. EPAC2 GEF exchange of Rap1B-BODIPY-GDP, fluorescence. Potency, µM (doses to about 114 µM), most hits filed as inhibitors. Q8WZA2. AID 720708; note: nearly all actives have a fitted effect of over 45% in size
EPAC1 ag – activates human EPAC1 exchange factor; EPAC1 agonist qHTS, biochemical assay; response scale: 100% = response to 6.5 mM cAMP; Potency, µM (top dose mostly 154 µM), usual class: activators; hit rate 0.073% among 360,000; AID 720707; note: nearly all actives have a fitted effect of over 60% in size
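Nucleotide exchange assay: 100 nM EPAC1 with 250 nM Rap1B loaded with BODIPY-GDP and 50 uM GDP, room temperature. Fluorescence (480/540 nm) read every 5 min for 30 min; signal change normalized to 6.5 mM cAMP as full agonist.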
USP1 inh – USP1/UAF1 (human) deubiquitinase inhibition; Potency, µM (highest dose often 57.1 µM), usual class: inhibitors; O94782; recombinant USP1/UAF1, Ub-Rhodamine cleavage fluorescence; hit rate 0.23% among 390,000; AID 743255; note: nearly all actives have a fitted effect of over 60% in size
Target sequence (O94782 whole entry, looked up): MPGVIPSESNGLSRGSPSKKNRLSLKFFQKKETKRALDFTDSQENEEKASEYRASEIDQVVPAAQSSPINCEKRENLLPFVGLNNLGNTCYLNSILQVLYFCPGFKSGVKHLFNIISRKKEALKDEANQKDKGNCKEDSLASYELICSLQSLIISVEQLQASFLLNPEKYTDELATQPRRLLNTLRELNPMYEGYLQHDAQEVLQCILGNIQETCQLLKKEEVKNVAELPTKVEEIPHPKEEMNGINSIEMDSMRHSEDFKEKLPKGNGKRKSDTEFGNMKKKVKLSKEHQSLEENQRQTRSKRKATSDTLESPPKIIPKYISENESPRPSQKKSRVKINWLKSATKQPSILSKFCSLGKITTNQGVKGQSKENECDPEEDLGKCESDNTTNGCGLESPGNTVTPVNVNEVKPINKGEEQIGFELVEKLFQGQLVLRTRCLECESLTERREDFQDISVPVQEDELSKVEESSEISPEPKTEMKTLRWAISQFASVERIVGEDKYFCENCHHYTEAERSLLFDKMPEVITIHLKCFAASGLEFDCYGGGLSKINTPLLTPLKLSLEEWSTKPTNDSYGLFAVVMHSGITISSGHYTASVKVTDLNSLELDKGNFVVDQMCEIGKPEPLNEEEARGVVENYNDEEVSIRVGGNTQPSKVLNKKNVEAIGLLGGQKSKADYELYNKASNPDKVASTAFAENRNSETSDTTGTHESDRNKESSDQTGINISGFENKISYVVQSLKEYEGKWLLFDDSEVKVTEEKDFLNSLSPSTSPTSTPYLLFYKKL
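1 nM enzyme complex + cpd, 15 min RT; start with Ub-Rho 150nM final; kinetic fluorescence ex 480/em 540, 6 reads q60 s. Buffer 50mM HEPES pH 7.8, 0.5mM EDTA, 0.1 mg/ml BSA, 1mM TCEP, 0.01% Tween-20.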
A number is an active result; 0 = inactive; ? = inconclusive; - = not tested or not shown. Calls come from the whole dose curve; as a rule, active = well fitted curve in the direction sought with a large enough effect; inconclusive = small, poorly fitted or top-dose-only effect, or another doubt; inactive = no such curve, though single readings can be large; an effect the other way counts as inactive or inconclusive.

SMILES	EPAC2 ag	EPAC1 antag	EPAC2 antag	EPAC1 ag	USP1 inh
COc1ccc(NC(=O)CCCn2nc(C)c3sc4ccccc4c3c2=O)cc1	-	-	-	-	0
COc1ccc2c(CNCc3ccc(Cl)cc3)c(C(=O)O)n(Cc3ccccc3C)c2c1	-	-	-	-	0
O=C(CSc1nc(-c2ccc(F)cc2)nc2ccc(F)cc12)Nc1cccc(C(=O)O)c1	0	71µM	0	0	0
CCOC(=O)C1CCCN(c2nc3ccccc3nc2C(C#N)C(=O)OC(C)C)C1 (stereo not given)	0	89.1µM	0	0	0
CCc1ccc(S(=O)(=O)/N=C2\C=C(NS(=O)(=O)c3ccccc3)C(=O)c3ccccc32)cc1	0	?	?	0	25µM
CC(C)c1ccc(Nc2c(-c3ccccn3)nc3ccccn23)cc1	-	-	-	-	0
CC(C)C(=O)NC(c1cccs1)c1cc([N+](=O)[O-])c2cccnc2c1O (stereo not given)	0	0	0	0	0
O=C1c2ccccc2C(=O)N1c1nc(-c2cccs2)cs1	0	?	56µM	0	0
CCOC(=O)c1ccccc1-c1csc(NS(=O)(=O)c2ccc(Cl)cc2)n1	0	79.4µM	0	0	0
Cc1ccc(NC(=O)CSc2nnc3[nH]c(=O)cc(-c4ccccc4)n23)cc1Cl	-	-	-	-	0
CC(C)(Sc1ccc(CCN(CCCCC2CCCCC2)C(=O)NC2CCCCC2)cc1)C(=O)O	0	0	56µM	0	?
CCN(CC1COc2ccccc2O1)C(=O)CN1C(=O)NC(C)(c2ccc(C)cc2)C1=O (stereo not given)	0	0	0	56.2µM	0
CCOc1ccc(NC(=O)c2cnn(-c3ccc(C)c(C)c3)c2C2CCN(C(=O)OC(C)(C)C)CC2)cc1	-	-	-	-	0
COc1ccc(OC)c2c1C(=O)c1ccccc1C2=O	89µM	0	0	89µM	32µM
COc1ccc(-c2[nH]c(-c3ccc(C)cc3)nc2SCC(=O)Nc2nccs2)cc1	0	0	0	0	0
COc1ccc(OC)c(-n2c(N)c(C(=O)NCC3CCCO3)c3nc4ccccc4nc32)c1 (stereo not given)	0	0	0	0	0
CCCCC(CC)CN=C(N)NC(N)=NCCCCCCN=C(N)NC(N)=NCC(CC)CCCC (stereo not given)	0	?	?	0	31.6µM
Cc1cc(CSc2ccc(Cl)cc2)ccc1N	0	0	16µM	0	0
Cc1nn(CCc2nn[nH]n2)c2nc(-c3ccc(Br)cc3)cc(C(F)(F)F)c12	0	0	31.6µM	0	0
CC(Oc1ccc(Cl)cc1Cl)c1ccn[nH]1 (stereo not given)	0	0	45µM	0	0
O=C(CS(=O)(=O)c1ccccc1)c1cc2cc(F)ccc2oc1=O	0	?	50µM	0	0
O=C(O)/C=C\C(=O)Nc1ccccc1C#Cc1ccc(Br)cc1	0	0	10µM	0	0
Cc1ccc(C(=O)Nc2onc3c2CCCC3)cc1	-	-	-	-	0
CCOC(=O)CNC(=O)N1CCN(S(=O)(=O)c2ccc3c(ccn3C)c2)CC1	-	-	-	-	0
N=C1/C(=C\c2coc3ccc(O)cc3c2=O)C(=O)N=C2SC=CN12	63µM	0	0	89µM	28µM
SMILES	EPAC2 ag	EPAC1 antag	EPAC2 antag	EPAC1 ag	USP1 inh
CCOc1ccccc1C1C(C#N)=C(N)SC(N)=C1C#N	0	0	0	0	?
COc1ccccc1NC(=O)C1=C(C)Nc2c(C(=O)Nc3cccc(C)c3)cnn2C1c1ccccc1Cl (stereo not given)	-	-	-	-	0
CCN1CCc2c(sc(NC(=O)c3ccc(S(=O)(=O)N4CCCCCC4)cc3)c2C(=O)NC)C1	0	0	0	112µM	0
CCN(c1ccccc1)c1cc2ccccc2c(=O)[nH]1	0	?	0	0	25µM
COCCN=c1scc(-c2ccccc2)n1/N=C/c1c[nH]c2ccccc12	0	0	0	0	0
Cc1cccn2c(=O)c(C(=O)NC(C)c3ccccc3)c(O)nc12 (stereo not given)	-	-	-	-	0
Cc1[nH][nH]c(=O)c1C(c1ccc(-c2cccc(Cl)c2)o1)c1c(C)[nH][nH]c1=O	0	?	?	0	28µM
Cc1c(C)n(Cc2ccccc2)c2ccc(C(=O)N3CCN(c4ccccc4F)CC3)cc12	-	-	-	-	0
COc1cc(/C=C2/NC(=O)NC2=O)cc(Br)c1OCc1ccc(C(=O)O)cc1	0	79.4µM	0	0	0
CCn1cc(S(=O)(=O)c2ccc(C)cc2)c(=O)c2cc(F)c(N3CCCCCC3)cc21	-	-	-	-	0
CCCCCCc1cc2cc(S(=O)(=O)c3ccc(Cl)cc3)c(=O)oc2cc1O	0	0	0	0	?
O=C(Nc1ccccc1Cl)c1c(F)c(F)c(F)c(F)c1F	0	0	0	0	0
Cc1[nH][nH]c(=O)c1C(c1c(C)[nH][nH]c1=O)c1cn(Cc2ccc(Cl)c(Cl)c2)c2ccccc12	0	0	0	0	28µM
O=C(Nc1cccc(N=Cc2cc(Br)cc(Br)c2O)c1)c1ccco1	0	0	?	0	28µM
Cc1cc(S(=O)(=O)Nc2ccc(-c3ccc(N4CCCCC4)nn3)cc2)c(C)cc1Cl	-	-	-	-	0
CCOC(=O)c1sc2nc3c(SCC(=O)O)cc(C(=O)c4cc(F)ccc4O)cn3c(=O)c2c1C	0	8.9µM	?	89µM	0
Cc1ccc(-n2ncc(C(=O)NCCc3ccsc3)c2C2CCN(C(=O)OC(C)(C)C)CC2)c(C)c1	-	-	-	-	0
O=C(CS(=O)(=O)c1ccc(F)cc1)Nc1nccs1	0	0	0	0	0
COc1cccc(CC(=O)Nc2nc(-c3cccnc3)cs2)c1	0	0	0	0	0
O=C(CCC1N=C2c3ccccc3N=C(SCc3ccc(F)cc3)N2C1=O)NCCc1ccccc1 (stereo not given)	-	-	-	-	0
COCC(=O)Oc1c(Sc2ccccc2[N+](=O)[O-])c(C)nn1C(C)(C)C	0	0	56.2µM	0	0
CCCN1CC=C2C(C#N)=C(N)C(C#N)(C#N)C(c3cccc(OC)c3OC)C2C1 (stereo not given)	0	0	22.4µM	?	0
COc1cc2c(cc1OC)-c1cc3ccc4c(c3c[n+]1CC2)OCO4	?	0	0	?	25.1µM
S=c1[nH]nc(-c2cc(-c3ccccc3)n[nH]2)n1/N=C/c1ccc(Cl)cc1	0	0	0	0	0
CCOC(=O)c1cc2c(ccn2C)n1CC(=O)N1CCN(c2cccc(C(F)(F)F)c2)CC1	0	56.2µM	?	0	0
CN1\C(=C/C=C/C=C/C=[N+](C)C)C(C)(C)c2ccccc21	0	0	0	56.2µM	25.1µM
CCC(Oc1ccccc1)C(=O)Nc1ccccc1N1CCCCC1 (stereo not given)	0	0	13µM	0	0
N#C/C(=C\c1ccc(N2CCCCC2)o1)C(=O)Nc1cccc(Br)c1	?	0	0	?	28µM
O=C(N/N=C/c1cccnc1)c1cc(-c2ccccc2OCc2ccccc2)n[nH]1	0	50µM	0	0	0
CC(=O)Nc1ccc(C=NNc2ccc(S(=O)(=O)Nc3ccccc3C(=O)O)cc2[N+](=O)[O-])cc1	0	79µM	50µM	0	0
